Results on 15 molecules are retold here after PubChem BioAssay (EPA / NIEHS).

Activity calls are given as the source filed them. How the source made its calls: active means hit-call score of the fitted dose curve at least 0.9, where 1 is the maximum; inactive means score below 0.9.

This test in a line: CCTE_Shafer_MEA_dev_network_spike_duration_std: CCTE's Neural Network Formation Assay for Standard Deviation of Network Spike Duration, Shafer Lab (AID 2284052).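 Further: hits are decreases in network spike duration SD versus DMSO vehicle.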 How it is done:
CCTE_Shafer_MEA_dev assay is conducted using Axion Biosystems 48 well microelectrode array (MEA) plates and Maestro recording system. Each well of the MEA plate contains a grid of 16 microelectrodes embedded in the culture surface. Electrically active cells, such as neurons, can be cultured over the electrodes, and electrical activity in these cells can be recorded extracellularly. The spontaneous firing of neurons is captured from each electrode on a microsecond timescale providing both temporally and spatially precise data. […] The CCTE_Shafer_MEA_dev assay uses primary cultures of rat cortical neurons. Recordings are made on days post-plating 5, 7, 9 and 12. As these cultures mature over time, neural networks develop functional activity and form cohesive networks in which electrical activity can be highly coordinated. CCTE_Shafer_MEA_dev_network_spike_duration_std is 1 of 19 assay components of the CCTE_Shafer_MEA_dev assay. It measures the standard deviation of the duration of network spikes (temporally-clustered groups of action potential firing across multiple electrodes) during a recording in a microelectrode array (MEA) using Axion Biosystems Maestro 768 channel amplifier with the AxIS adaptive spike detector. To collapse across multiple recordings made on days post-plating 5, 7, 9 and 12, the trapezoidal area-under-the-curve of the component is calculated.Data from the assay component CCTE_Shafer_MEA_dev_network_spike_duration_std was analyzed into 1 assay endpoint. This assay endpoint, CCTE_Shafer_MEA_dev_network_spike_duration_std, was analyzed in the negative analysis fitting direction relative to DMSO as the negative control and baseline of activity. Using a type of functional reporter, gain or loss-of-signal activity can be used to understand electrical activity.
On the day prior to culture, each well was coated thoroughly with 150 uL of 0.05% polyethyleneimine (PEI, Sigma Cat P3143) in 50 mM HEPES (Sigma Cat H7523) at a pH of 8. The plate was incubated at 37C for one hour. PEI was rinsed out with 500 uL of sterile water three times. Plates were stored at 4C until the day of culture. This culture was plated at a seeding density of 1.5 x 10^5 cells/well on a 48-well MEA plate, prepared as described above. Cells were administered via a 25 uL media/laminin ([…]; Sigma Cat L2020-1MG) drop directly onto the microelectrode array, as adding the cells with the laminin results in better attachment than pre-coating with laminin. After 2 hours, an additional 475 uL of cortical media was added and the cells returned to the incubator. Exposure starts at day 0 of plating and is continued over twelve days of network development until the experiment is terminated. Cells are fed with fresh medium on DIV 5 and 9, following the recordings on those days. The entire volume of media in the well is exchanged and any vehicle or compound treatment is renewed. Complete details are found in OP-NHEERL/ISTD/SBB/TJS/2015-03-r0 (available on request, email shafer.tim@epa.gov). Measurement of the electrical activity is non-invasive, and recordings can be made from the same plate over multiple different days of the culture. In cortical neurons, this allows for the measurement of extracellular action potentials over the period during which networks form in the MEA plate.
In the case of `CCCN(CCC)C(=O)SCC`, the call was inactive.
In the case of `CSC(=O)c1cccc2nnsc12`, the molecule was called inactive.
With `COCCO`, the call was inactive.
Regarding `CC(C)(c1ccc(O)cc1)c1ccc(O)cc1`, the call was inactive.
On to `O=C(O)c1ccccc1`, for which the molecule was classed as inactive.
Same read-out and setting: next, `S=C([S-])NCCNC(=S)[S-].[Mn+2]`: “inactive”.
Same read-out and setting: next, `CC1(C)C(C=C(Cl)Cl)C1C(=O)OCc1cccc(Oc2ccccc2)c1` (stereo not given): “inactive”.
On to `CCCCOCCOCCOCc1cc2c(cc1CCC)OCO2`, for which the result was inactive.
In the case of `Oc1ccc(C(c2ccc(O)cc2)C(Cl)(Cl)Cl)cc1`, the outcome was inactive.
On to `S=C(S)NCCNC(=S)S.[Mn+2].[S-]C([S-])=NCCN=C([S-])[S-].[Zn+2]`, for which the result was inactive.
Turning to `Cc1nn(C)c(Oc2ccccc2)c1C=NOCc1ccc(C(=O)OC(C)(C)C)cc1`, the AC50 was 0.953 nM (active).
Regarding `C#CCOC(=O)[C@@H](C)Oc1ccc(Oc2ncc(Cl)cc2F)cc1`, the molecule was classed as inactive.
`CCN(CC)C(=O)c1cccc(C)c1`: the result was inactive.
Take `OB(O)O`: the call was inactive.
Take `CCCCC(CC)CN1C(=O)C2C3C=CC(C3)C2C1=O` (stereo not given): the outcome was inactive.

A word on the AC50: it is the concentration giving half of the maximal activity seen.
